The panel holds about 79,000 compounds, 15% with a hit somewhere; the sample as a whole holds those more often. Active and inactive are the calls of the source. Rule as the data show it: active = growth inhibition above about 70%; inactive = the rest.
Key:
[1] = NCI Yeast Anticancer Drug Screen. Data for the rad50 strain (AID 155);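 also: 0% = growth of vehicle-only cultures of the same strain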; conditions: S. cerevisiae rad50 strain growth inhibition; at 50.0 µM; stronger effect = higher value
Procedure, shortened: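 Growth of the mutant yeast was measured after compound exposure and referenced to vehicle-treated cultures.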

[2] = NCI Yeast Anticancer Drug Screen. Data for the mec2-1 strain (AID 157); conditions: S. cerevisiae mec2-1 strain, at 50.0 µM, stronger effect = higher value
Procedure, shortened: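 Growth inhibition is read against vehicle-treated controls after compound exposure of the mec2-1 yeast strain, which is defective in DNA damage repair or cell cycle control.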

[3] = NCI Yeast Anticancer Drug Screen. Data for the sgs1 mgt1 strain (AID 161);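 also: 0% = growth of cultures given vehicle only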; conditions: S. cerevisiae sgs1 mgt1 strain, at 50.0 µM, stronger effect = higher value
Procedure, shortened: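 Growth of a repair-deficient yeast mutant was monitored after compound treatment and expressed as inhibition relative to vehicle-treated cultures.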

[4] = NCI Yeast Anticancer Drug Screen. Data for the cln2 rad14 strain (AID 165);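 also: 0% = growth equal to vehicle treated cultures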; conditions: S. cerevisiae cln2 rad14 strain, at 50.0 µM, stronger effect = higher value
Procedure, shortened: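 Growth inhibition, relative to vehicle-treated controls, is the read-out. The test organism is a yeast strain with defined genetic alterations, cln2 rad14.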

[5] = NCI Yeast Anticancer Drug Screen. Data for the bub3 strain (AID 167); conditions: S. cerevisiae bub3 mutant strain, at 50.0 µM, stronger effect = higher value
Procedure, shortened: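 Whole-cell yeast assay. The mutant strain was incubated with compounds, and growth inhibition was determined by comparison with vehicle-treated cells.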

[6] = NCI Yeast Anticancer Drug Screen. Data for the mlh1 rad18 strain (AID 175); conditions: S. cerevisiae mlh1 rad18 strain growth inhibition; at 50.0 µM; stronger effect = higher value
Procedure, shortened: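 Cells of a genetically altered yeast strain, deficient in DNA damage repair, were treated with compound. Their growth was then compared with that of vehicle-treated cultures to give inhibition.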

Measured: growth inhibition

O=C(NCN1CCOCC1)Nc1ccccc1
inactive: [1] 8% | [2] 0.6% | [3] -1.65% | [4] -24.2% | [5] -6.55% | [6] 2.05%

CC(Cl)C(O)C#N (configuration not stated)
inactive: [1] -25.1% | [2] -3.35% | [3] -10.8% | [4] -8.2% | [5] 1.6% | [6] -16.2%

Cc1ccc(NC(=O)/C=C/c2ccccc2)cc1Cl
inactive: [1] 2% | [2] 14.2% | [3] 8.15% | [4] -5.5% | [5] 27.4% | [6] 16.1%

COc1ccc(CC2(Cc3ccc(OC)cc3)CCOC2=O)cc1
inactive: [1] -23.1% | [2] -31.9% | [3] -16.1% | [4] 1.2% | [5] 2.25% | [6] -31.4%

CN(C)C(=S)N(C)C
inactive: [1] -37.1% | [2] -33% | [3] -17.4% | [4] 0.45% | [5] -23.2% | [6] -23.7%

COC(=O)/C(=N/NC(C)(C)C)C(C(=O)OC)C(=O)C(=O)Nc1nc2ccc([N+](=O)[O-])cc2s1 (configuration not stated)
inactive: [1] 33.1% | [2] 8.15% | [3] -22.9% | [4] -10.4% | [5] 0.1% | [6] 27.4%

CCc1nc(-c2ccccc2)nc2c1nc(-c1cccc(C)c1)n2Nc1ccccc1
inactive: [1] 1.45% | [2] 3.1% | [3] -6.15% | [4] -3% | [5] -1.6% | [6] 24.1%

COCCCC12C=C(OC)C(=O)C=C1OC(c1cc(OC)c(OC)c(OC)c1)C2C (configuration not stated)
inactive: [1] 0% | [2] -13.1% | [3] -36% | [4] -18% | [5] -32.5% | [6] -14.5%

OCCCCCCO
inactive: [1] -2.55% | [2] -15.6% | [3] 16.1% | [4] -16.7% | [5] 4.3% | [6] 12.3%

Clc1cccc2[nH]ccc12
inactive: [1] -6.1% | [2] -3.1% | [3] -23.9% | [4] -10.2% | [5] -11.3% | [6] -3.9%

O=c1[nH]c(-c2ccccc2)nc(-c2ccccc2)c1Cc1cc2c(cc1O)OCC2
inactive: [1] -0.1% | [2] -4.05% | [3] 20.7% | [4] 2.8% | [5] 0.7% | [6] -10.6%

COc1cccc(NC(=S)Nn2c(C)nc3ccccc3c2=O)c1
inactive: [1] -25.2% | [2] -14% | [3] -17.1% | [4] 0.25% | [5] -11.3% | [6] -28.6%

CCOCC/C(=N\Nc1ccc([N+](=O)[O-])cc1[N+](=O)[O-])c1ccccc1
inactive: [1] 19.8% | [2] 5.85% | [3] 11.2% | [4] 19.6% | [5] 30% | [6] 9.55%

C=C1CN=C(Nc2ccc(Cl)cc2)S1
inactive: [1] -11.1% | [2] 18.1% | [3] -14.8% | [4] 17.2% | [5] 11.5% | [6] -13.7%

CC(C)CC(Br)C(=O)NCC(=O)NCC(=O)O (configuration not stated)
inactive: [1] 32.3% | [2] -17.1% | [3] -5.35% | [4] 7.95% | [5] 2.85% | [6] -8.95%

CCCc1ccc(N)cc1
inactive: [1] 3.25% | [2] -38.4% | [3] -9.1% | [4] -18.1% | [5] -24.4% | [6] -15.7%

CSc1ccc(NC(=O)Nc2cccc(C(C)=O)c2)cc1
inactive: [1] 2.15% | [2] 31.2% | [3] 10.3% | [4] -17.1% | [5] 43% | [6] 24.8%

COC(=O)c1nnn(CCc2c[nH]c3ccccc23)c1C(=O)OC
inactive: [1] -10.8% | [2] 4% | [3] -11.3% | [4] -11.6% | [5] 19.8% | [6] -24.7%

OCC1NCC(O)C(O)C1O (configuration not stated)
inactive: [1] -6.6% | [2] -11.6% | [3] -14.4% | [4] 2.3% | [5] -8.3% | [6] 7.25%

OCC1OC(n2ncc3c(Nc4ccccc4)ncnc32)C(O)C1O (configuration not stated)
inactive: [1] 17.1% | [2] 18.3% | [3] 6.75% | [4] -5.7% | [5] 6.9% | [6] 17.9%

CNc1ccc(Cl)cc1S(=O)(=O)c1ccccc1[N+](=O)[O-]
inactive: [1] 3.2% | [2] 16.4% | [3] 24.8% | [4] 23.3% | [5] 5.65% | [6] -7.05%

CCc1cc2c(O)c(c1)Cc1cc(CC)cc(c1O)Cc1cc(CC)cc(c1O)Cc1cc(CC)cc(c1O)Cc1cc(CC)cc(c1O)Cc1cc(CC)cc(c1O)Cc1cc(CC)cc(c1O)C2
inactive: [1] 6.55% | [2] 27.2% | [3] 19.8% | [4] 6.5% | [5] 6.9% | [6] 17.3%

CC(=O)Oc1cc2c(cc1OC(C)=O)C1(C)CCC2(C)c2cc(OC(C)=O)c(OC(C)=O)cc21
inactive: [1] 1.6% | [2] 0.2% | [3] 3.6% | [4] 9.55% | [5] -2.7% | [6] 14.3%

ClC(Cl)(Cl)C1CCC2CCCC21 (configuration not stated)
inactive: [1] 4.15% | [2] -24.1% | [3] -3.45% | [4] 6.1% | [5] -9.1% | [6] -0.8%

O/N=C1/CCCCC1NO (configuration not stated)
inactive: [1] -17.9% | [2] -22.9% | [3] -32.2% | [4] 15.7% | [5] -10.8% | [6] -19.7%

COP(=O)(CC(=O)C1OC(C)(C)OC1C(O)COCc1ccccc1)OC (configuration not stated)
inactive: [1] -21.3% | [2] 22.9% | [3] 22.9% | [4] 14.3% | [5] 14.6% | [6] 5.85%

CCOc1ccccc1NC(=S)NC1CCCCC1
inactive: [1] -8.65% | [2] -9.3% | [3] 3.7% | [4] -17.2% | [5] 25.1% | [6] -6.3%

O=[N+]([O-])c1cc(F)ccc1Sc1ccccc1
inactive: [1] 49.2% | [2] 23.4% | [3] 38.9% | [4] 39.8% | [5] 20.6% | [6] 40.6%

CC(=O)c1cc2ccccc2o1
inactive: [1] 17.6% | [2] 1.4% | [3] -4% | [4] 0.05% | [5] -6.7% | [6] 4.6%

COc1ccc(C(=O)CCc2cccc(NC(=O)CCCl)c2)cc1
inactive: [1] -17.6% | [2] 6.2% | [3] 6.45% | [4] -9.1% | [5] -6.85% | [6] -11.8%

O=c1c(Br)c(-c2ccccc2Br)[nH]c2ccccc12
inactive: [1] -1.25% | [2] 13.7% | [3] 11.3% | [4] 0.4% | [5] -3.45% | [6] -13.9%

COc1cc(OC)c2cnc(Cl)cc2c1
inactive: [1] 15.4% | [2] -9.1% | [3] -5.35% | [4] -41.4% | [5] -2.85% | [6] 6.6%

CC(=O)Nc1ccc2oc(C)nc2c1
inactive: [1] 23.9% | [2] -1.3% | [3] 8.3% | [4] 8.7% | [5] 13.2% | [6] 20.6%

COc1cc(NCCCCCCCNC(C)C)c2nccc(C)c2c1
inactive: [1] 26.7% | [2] 13.7% | [3] -6.25% | [4] 7.35% | [5] -2.7% | [6] -33.1%

O=C(O)c1cccc(Br)c1
inactive: [1] 4.85% | [2] -19.1% | [3] -8.4% | [4] -38.2% | [5] -5.7% | [6] -5.5%

Nc1nnc(CCC(=O)Nc2cccc(C(F)(F)F)c2)n1N
inactive: [1] 4.85% | [2] 5.6% | [3] 7.3% | [4] -27.9% | [5] 9.65% | [6] 1.55%

CCOC(=O)C(C=Nc1ccc(S(N)(=O)=O)cc1)C(=O)OCC
inactive: [1] -8.15% | [2] 4.85% | [3] 12.1% | [4] -22.4% | [5] -1.1% | [6] -24.9%

COCCNC(=O)/C=C\C(=O)O
inactive: [1] 3.35% | [2] -3.55% | [3] -2.95% | [4] -49.4% | [5] 12.2% | [6] -3.8%

COc1ccc2c(c1)CC1c3[nH]c4ccccc4c3CCN1C2 (configuration not stated)
inactive: [1] 52.7% | [2] 35.5% | [3] 52.9% | [4] 32.5% | [5] 19.1%
active: [6] 79%

COc1ccc(Cl)cc1NC(=O)c1ccccc1C(=O)O
inactive: [1] 1.2% | [2] 20.9% | [3] -3.2% | [4] -4.3% | [5] 12.4% | [6] -26.1%

O=C(O)c1c2c(nc3ccccc13)CCC2
inactive: [1] 2.55% | [2] -9.75% | [3] 6.35% | [4] -14.5% | [5] 12.2% | [6] -8.4%

OC12c3ccccc3C1CCCCCCCCCC21OCCO1 (configuration not stated)
inactive: [1] -21.5% | [2] -2.45% | [3] -40.6% | [4] 5.05% | [5] -19.1% | [6] -27.8%
